Screening data deposited in PubChem by National Center for Advancing Translational Sciences (NCATS).
This is a sample that favours compounds with a hit; in the whole collection about 11% have one here.
HTT aggregate: inhibitors of mutant huntingtin aggregate formation in PC12 cells; PC12 HttQ103-GFP aggregates, Acumen cytometry, 40 h; Potency, µM (doses to about 46.1 µM), without a hit: top-dose activity change, negative = inhibition, hits mostly inhibitors; hit rate 1.1% among 220,000; further: potency means the concentration at half of the fitted maximal effect; on the % scale 0 is the no-effect control and ±100 the full control effect; nearly all actives have a fitted effect of over 60% in size
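Steps: seed 1500 PC12 HTTQ103-GFP cells/well; add tebufenozide, 100 nM final; add compound titration; add ATPLite reagent; quantify GFP aggregates by laser scanning cytometry.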
HTT cytoprotect: cytoprotection in Huntington HTT-Q103 PC12 cell model. hit rate 0.14% among 230,000. AID 1471. PC12 HTT-Q103 induced, cytoprotection, ATP luminescence, 40 h. Potency, µM (doses to about 56.4 µM), for inactives: cytoprotection (ATP increase), most hits filed as activators; further: potency means the concentration at half of the fitted maximal effect; % of control where 0% means no effect; nearly all actives have a fitted effect of over 45% in size
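Stable PC12 Q103-GFP cells in serum-supplemented, phenol red-free DMEM; induction by tebufenozide at 100 nM final; compound dose series; cell viability quantified luminescently from ATP.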
HPGD inh: inhibitors of human 15-hydroxyprostaglandin dehydrogenase (HPGD); purified HPGD, NADH fluorescence kinetic, PGE2 substrate; hit rate 4.3% among 150,000; Potency, µM, without a hit: at the highest dose activity change, negative = inhibition, most hits filed as inhibitors; P15428; AID 894; active means well fitted inhibition curve with a large enough effect, not every such curve was filed as active; inconclusive means small, poorly fitted or top-dose-only effect, or another doubt; inactive means no such curve, though single readings can be large or run the other way; further: potency means the concentration at half of the fitted maximal effect; on the % scale 0 is the no-effect control and ±100 the full control effect
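20 nM HPGD preincubated 15 min at room temperature with compound in 50 mM Tris-HCl pH 8, 0.01% Tween 20. Started with 1 mM NAD+ and 30 uM prostaglandin E2; NADH fluorescence (360/450 nm) read 5 times over 30-s intervals, last minus first.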
ALDH1A1 inh: blocks purified human ALDH1A1 activity. P00352. Purified ALDH1A1, NADH fluorescence, propionaldehyde substrate. Potency, µM (top dose mostly 75.3 µM), for the others: at the highest dose activity, negative = inhibition, usual class: inhibitors. hit rate 7.3% among 220,000. AID 1030; active means well fitted inhibition curve with a large enough effect, not every such curve was filed as active; inconclusive means small, poorly fitted or top-dose-only effect, or another doubt; inactive means no such curve, though single readings can be large or run the other way;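 further: potency means the concentration at half of the fitted maximal effect; plate controls were no enzyme wells and a reference inhibitor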
PNC inhibitor: perinucleolar compartment assembly inhibition. PC3M PTB-GFP, PNC prevalence imaging, 16 h; hits give low values. activity change (PNC), negative = inhibition, % at 10 µM. hit rate 3.1% among 140,000;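 active means readout at or below -70, meaning at least 70% loss of cells showing the perinucleolar compartment, a nuclear body marking cancer cells; inconclusive means readout between -30 and a set limit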;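 further: plate controls were DMSO wells for no effect and camptothecin positive control wells for full effect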
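Compounds are pinned in duplicate onto adhered PC3M cells stably expressing GFP-tagged PTB and incubated 16 h at 37 C. Cells are then fixed, nuclei stained with Hoechst, and PNC-positive cells counted.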
CBFb RUNX1 block: CBF-beta/RUNX1 interaction disruption; AlphaScreen CBFb-His/RUNX1-biotin binding, biochemical; 230,000 tested, under 10 active; Potency, µM (titrated, usually from 59.8 µM), for the others: at the highest dose activity, negative = inhibition, actives largely listed as inhibitors; AID 1477; Q01196+Q13951; further: % of control where 0% means no effect
Target sequence (Q01196 whole entry, looked up): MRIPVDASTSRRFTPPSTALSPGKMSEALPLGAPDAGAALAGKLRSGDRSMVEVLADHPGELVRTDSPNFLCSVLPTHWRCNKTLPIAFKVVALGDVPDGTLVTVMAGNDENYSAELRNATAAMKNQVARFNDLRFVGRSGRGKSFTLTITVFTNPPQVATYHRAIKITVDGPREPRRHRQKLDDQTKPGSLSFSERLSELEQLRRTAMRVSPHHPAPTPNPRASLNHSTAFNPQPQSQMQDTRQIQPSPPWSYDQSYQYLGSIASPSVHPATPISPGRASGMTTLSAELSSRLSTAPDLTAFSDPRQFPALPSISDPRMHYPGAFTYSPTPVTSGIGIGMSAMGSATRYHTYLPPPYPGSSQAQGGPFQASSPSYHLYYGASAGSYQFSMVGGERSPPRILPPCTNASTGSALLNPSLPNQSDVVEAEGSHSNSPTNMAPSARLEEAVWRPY
Target sequence (Q13951 whole entry, looked up): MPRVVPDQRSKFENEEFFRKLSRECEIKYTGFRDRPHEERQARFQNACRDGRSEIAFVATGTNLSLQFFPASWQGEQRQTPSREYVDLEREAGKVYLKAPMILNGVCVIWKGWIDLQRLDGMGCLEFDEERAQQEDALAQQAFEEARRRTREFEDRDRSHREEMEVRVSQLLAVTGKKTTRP
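AlphaScreen proximity signal reports loss of binding between His-tagged CBF-beta and biotin-labelled RUNX1, each at 30 nM. Proteins are pre-associated for 20 minutes, compounds added for 15 minutes, then beads for 90 minutes, all at ambient temperature.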
* marks the source's active call; other numbers are inactive results; [ ] = dose if it differs, or a comment. Unless noted, the call rests on the fitted dose curve; in most records, active means well fitted curve in the direction sought with a large enough effect; inconclusive means small, poorly fitted or top-dose-only effect, or another doubt; inactive means no such curve, though single readings can be large; an effect the other way counts as inactive or inconclusive.

Screening COc1ccc(CCNC(=O)CCc2ccc(S(=O)(=O)NC(C)C)cc2)cc1 returned HTT aggregate 2.0%, HTT cytoprotect 5.0%[10 µM], HPGD inh -1.4%, ALDH1A1 inh inconclusive, PNC inhibitor 16.7 and CBFb RUNX1 block -2.8%.
For CCCCCCCCCCCCC(=O)N1CCCC[C@H]1CNC(=O)[C@@H](N)CCCCN the results were HTT cytoprotect -31.4%, HPGD inh -3.6%, ALDH1A1 inh -2.8% and CBFb RUNX1 block 21.9%[21.7 µM].
Screening CC1(C)OC(=O)C(=NNc2ccccc2)C(=O)O1 returned HTT aggregate inconclusive, HPGD inh -23.0%, ALDH1A1 inh 15.8µM*, PNC inhibitor -7.8 and CBFb RUNX1 block -9.4%.
`CC(=O)c1c(C)[nH]c(C(=O)CSc2nc3ccc(C)cc3[nH]2)c1C` gave HTT aggregate inconclusive, HTT cytoprotect -20.0%[10 µM], HPGD inh -29.5%, ALDH1A1 inh 25.1µM*, PNC inhibitor -14.9 and CBFb RUNX1 block 4.1%.
Screening C=CCn1c(CNc2ccccc2)nnc1SCC(=O)N/N=C/c1ccccc1O returned HTT aggregate 17.8µM*, HTT cytoprotect -48.9%, HPGD inh -19.3%, ALDH1A1 inh inconclusive, PNC inhibitor 35.6 and CBFb RUNX1 block -1.8%.
Screening Cc1occc1C(=O)Nc1ccc2c(c1)OCCO2 returned HTT aggregate -2.8%, HTT cytoprotect 11.5%, HPGD inh 15.8µM*, ALDH1A1 inh 12.6µM*, PNC inhibitor -8.7 and CBFb RUNX1 block -2.1%.
Screening NS(=O)(=O)c1ccc(NC(=O)Nc2ccccc2F)cc1 returned HTT cytoprotect 8.7%[10 µM], HPGD inh -1.0% and ALDH1A1 inh 3.3%[13.5 µM].
COC(=O)[C@@]1(Cc2ccc(OC)cc2)[C@H]2c3cc(C(=O)N(C)C)n(Cc4cc(F)c(F)c(F)c4)c3C[C@H]2CN1C(=O)c1ccccc1 was read as HTT cytoprotect inconclusive, HPGD inh -12.1%, ALDH1A1 inh -1.3% and CBFb RUNX1 block -1.4%.
`COc1ccc(OCC(=O)N2CCc3c([nH]c4ccccc34)C2c2ccccn2)cc1` (configuration not stated) gave HTT aggregate 7.1%, HTT cytoprotect -17.3%, ALDH1A1 inh 0.447µM* and CBFb RUNX1 block -21.1%.
`O=C(CCCCCCN1C(=O)c2ccccc2C1=O)Nc1nccs1` gave HTT aggregate -3.0%, HTT cytoprotect 22.0%[10 µM], HPGD inh 7.94µM*, ALDH1A1 inh -8.2%, PNC inhibitor 175.6 and CBFb RUNX1 block -3.3%.
CCOCCCNC(=S)N1CCN(CC)CC1 was read as ALDH1A1 inh -3.4% and CBFb RUNX1 block 1.3%.
`CCOc1ncccc1C(=O)OCc1nnc(-c2ccccc2)o1` gave HTT aggregate -19.0%, HTT cytoprotect 12.3%, HPGD inh 15.8µM*, ALDH1A1 inh 6.4%, PNC inhibitor -22.5 and CBFb RUNX1 block 7.2%.
Screening O=C1CCCCCN1Cc1ccccc1 returned HTT aggregate -7.0%, HTT cytoprotect -1.3%, HPGD inh -15.3%, ALDH1A1 inh 4.8%, PNC inhibitor -13.5 and CBFb RUNX1 block 2.1%.
Screening COC(=O)[C@@H](Cc1c[nH]c2ccccc12)NC(=O)c1cc(=O)[nH]c2ccccc12 returned HTT aggregate -3.3%[9.22 µM], HTT cytoprotect 8.6%[10 µM] and CBFb RUNX1 block -16.8%.
O=[N+]([O-])c1ccccc1-c1ccc(C(=S)N2CCCC2)o1 was read as HTT aggregate -21.5%, HTT cytoprotect -19.6%[10 µM], ALDH1A1 inh 2.24µM* and CBFb RUNX1 block inconclusive.
Screening C[N+](C)(CCCOc1ccccc1)c1ccccc1 returned HTT cytoprotect -11.8%[40.3 µM], HPGD inh 0.2%, ALDH1A1 inh -8.0%[20.9 µM] and CBFb RUNX1 block -12.9%[21.7 µM].
